Assay outcomes (PubChem)
Only some compounds are listed: those with a hit (about 32% of all), similar ones and a draw of the others.
CYP2C9 inhib: blockers of cytochrome P450 2C9 activity – biochemical, luminescence, ADME assay, primary screen; CYP2C9 Supersomes, luciferin-H conversion; P11712; inhibition, % at 5 µM; hit rate 20% among 96,000;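 active means blocking of liver enzyme CYP2C9 beyond about 50% at 5 µM, limit read from the data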
CYP2C9 act: human CYP2C9 activators, primary screen, biochemical, luminescence; recombinant CYP2C9, luciferin-H conversion; hits give high values; factor 1 = untreated enzyme, 0 = blocked; hit rate 1.4% among 96,000; activation factor at 5 µM; Cytochrome P450 2C9 (Homo sapiens), P11712;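 active means activation factor of 2 or more for CYP2C9 at a 5 µM dose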;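 further: 0 = sulfaphenazole-blocked wells and 1 = vehicle-only wells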
CYP2C19 act: human CYP2C19 activators, primary screen, biochemical, luminescence | Cytochrome P450 2C19 (Homo sapiens), P33261 | recombinant CYP2C19, luciferin-H EGE luminescence; hits give high values; 0 = fully inhibited enzyme, 1 = untreated enzyme | activation factor at 5 µM | 96,000 tested, under 10 active | AID 1025, 2008;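 active means activation factor of at least 2 at 5 µM in the primary screen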;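 further: 0 = wells with 2.5 mM tranylcypromine and 1 = vehicle-only wells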
Target sequence (P33261 whole entry, looked up): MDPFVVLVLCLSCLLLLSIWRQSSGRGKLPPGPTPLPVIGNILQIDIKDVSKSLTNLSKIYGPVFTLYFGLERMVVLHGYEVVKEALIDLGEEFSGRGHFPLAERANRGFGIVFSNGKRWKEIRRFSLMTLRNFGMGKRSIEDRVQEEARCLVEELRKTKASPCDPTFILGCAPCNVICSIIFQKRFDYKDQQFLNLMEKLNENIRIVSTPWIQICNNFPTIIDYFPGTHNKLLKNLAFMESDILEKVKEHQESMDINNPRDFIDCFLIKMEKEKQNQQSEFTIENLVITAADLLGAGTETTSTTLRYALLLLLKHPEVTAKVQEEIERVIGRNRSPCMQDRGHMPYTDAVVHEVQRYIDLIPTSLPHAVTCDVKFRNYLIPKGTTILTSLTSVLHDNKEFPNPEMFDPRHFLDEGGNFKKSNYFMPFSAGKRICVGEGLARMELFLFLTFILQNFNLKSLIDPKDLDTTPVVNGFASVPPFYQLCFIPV
CYP2C19 inh: blockers of cytochrome P450 2C19 activity – biochemical, luminescence, ADME assay, primary screen; P33261; CYP2C19 Supersomes, luciferin-H EGE luminescence, 30 min; inhibition, % at 5 µM; hit rate 21% among 96,000; AID 778, 2007;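 active means CYP2C19 inhibition above a set limit at 5 µM in the primary screen, cut at about 50% in these data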;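 further: plate controls were negative control wells for no effect and 2.5 mM tranylcypromine positive control for full effect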
PostGolgi ctrl: growth inhibition of yeast control strain, primary screen, counter-screen for post-Golgi transport modulator project; efflux-deficient yeast background strain, growth absorbance A615, 16 h; inhibition, % at 10 µM; hit rate 5% among 98,000
PostGolgi yeast: phenotypic screen on post-Golgi transport, primary screen. hit rate 0.9% among 98,000. post-Golgi transport phenotypic cell assay. AID 739, 2007. inhibition, % at 10 µM;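 further: yeast cells grown in 1536-well plates; yeast grown about 18 h at 30C before absorbance read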
The depositor's hits bear a star. Unless noted, no stated cut-off is given here; in the data, active means inhibition above about 30%; inactive means the rest.

Screening CC1Cc2ccccc2N1C(=O)CSc1nnc2n1C(C)(C)Cc1ccccc1-2 (stereo unspecified) returned CYP2C9 inhib 56*, CYP2C9 act 0.4, CYP2C19 act 0.3, CYP2C19 inh 74*, PostGolgi ctrl -6 and PostGolgi yeast -6.
Screening COc1ccc(C2CC(C(F)(F)F)n3nc(C(=O)NCc4cn(C)nc4C)c(Cl)c3N2)cc1 (stereo unspecified) returned CYP2C9 inhib -5, CYP2C9 act 1, CYP2C19 act 1, CYP2C19 inh -3, PostGolgi ctrl -3 and PostGolgi yeast -1.
Screening CCOc1ccc(N(CC(=O)NCc2ccccc2)S(C)(=O)=O)cc1 returned CYP2C9 inhib 40, CYP2C9 act 0.6, CYP2C19 act 0.5, CYP2C19 inh 50*, PostGolgi ctrl -4 and PostGolgi yeast -2.
For CN(Cc1nc2ccccc2n1C)S(=O)(=O)c1ccc(F)cc1 the results were CYP2C9 inhib -167, CYP2C9 act 2.7*, CYP2C19 act 0.2, CYP2C19 inh 84*, PostGolgi ctrl 20 and PostGolgi yeast -22.
Screening O=C(CSc1nnc(-c2ccco2)n1CC1CCCO1)N1CCCCC1 (stereo unspecified) returned CYP2C9 inhib -25, CYP2C9 act 1.3, CYP2C19 act 0.5, CYP2C19 inh 52*, PostGolgi ctrl 10 and PostGolgi yeast -3.
Screening O=C1C2CCCN2C(c2ccccc2F)N1c1ccc(F)cc1 (stereo unspecified) returned CYP2C9 inhib 16, CYP2C9 act 0.8, CYP2C19 act 0.8, CYP2C19 inh 23, PostGolgi ctrl 7 and PostGolgi yeast -7.
For CSc1nsc(SCc2ccc(Cl)cc2)n1 the results were CYP2C9 inhib 13, CYP2C9 act 0.9, CYP2C19 act 0.2, CYP2C19 inh 82*, PostGolgi ctrl 16 and PostGolgi yeast 0.
`CN=C1c2ccccc2CN1c1cccc(C(=O)OC)c1` gave CYP2C9 inhib -4, CYP2C9 act 1, CYP2C19 act 0.7, CYP2C19 inh 31, PostGolgi ctrl -5 and PostGolgi yeast -5.
For Cc1oc(-c2ccc(Cl)cc2)nc1CN1CCCC(C(=O)N2CCN(C(=O)c3ccco3)CC2)C1 (stereo unspecified) the results were CYP2C9 inhib 52*, CYP2C9 act 0.5, CYP2C19 act 0.4, CYP2C19 inh 55*, PostGolgi ctrl 7 and PostGolgi yeast -1.
`c1ccc(-n2ncc3c(NCc4cccs4)ncnc32)cc1` gave CYP2C9 inhib 81*, CYP2C9 act 0.2, CYP2C19 act 0.4, CYP2C19 inh 60*, PostGolgi ctrl 2 and PostGolgi yeast -12.
`O=C(Cn1cc2c(n1)CCCC2)Nc1cc(-c2cccc(Cl)c2)no1` gave CYP2C9 inhib 57*, CYP2C9 act 0.4, CYP2C19 act 0.7, CYP2C19 inh 26, PostGolgi ctrl 12 and PostGolgi yeast 19.
Cn1c(Oc2ccccc2NCc2cccc(Br)c2)cc(=O)n(C)c1=O was read as CYP2C9 inhib 41, CYP2C9 act 0.6, CYP2C19 act 0.6, CYP2C19 inh 45, PostGolgi ctrl 38* and PostGolgi yeast 4.
For COc1ccc(Oc2ccccc2/C=N/O)cc1 the results were CYP2C9 inhib -18, CYP2C9 act 1.2, CYP2C19 act 0.3, CYP2C19 inh 70*, PostGolgi ctrl 16 and PostGolgi yeast 15.
Screening COC(=O)c1ccc(NC(=O)CCS(=O)(=O)c2ccc(Br)s2)cc1 returned CYP2C9 inhib 61*, CYP2C9 act 0.4, CYP2C19 act 0.8, CYP2C19 inh 21, PostGolgi ctrl 0 and PostGolgi yeast -2.
Screening CCOc1ccc(OCCOCCN2CCc3ccccc3C2)cc1 returned CYP2C9 inhib 4, CYP2C9 act 1, CYP2C19 act 0.8, CYP2C19 inh 17, PostGolgi ctrl 5 and PostGolgi yeast 4.
O=C(NCC1CCCO1)c1ccccc1 (stereo unspecified) was read as CYP2C9 inhib -20, CYP2C9 act 1.2, CYP2C19 act 1.2, CYP2C19 inh -18, PostGolgi ctrl 0 and PostGolgi yeast -5.
For O=c1cc(O)n(-c2ccc(Cl)cc2)c(=S)[nH]1 the results were CYP2C9 inhib 43, CYP2C9 act 0.6, CYP2C19 act 0.9, CYP2C19 inh 12, PostGolgi ctrl 11 and PostGolgi yeast -4.
Screening CCC1(CC)C(=O)NC(=O)NC1=NCCc1ccc(O)cc1 returned CYP2C9 inhib -10, CYP2C9 act 1.1, CYP2C19 act 1.1, CYP2C19 inh -6, PostGolgi ctrl 4 and PostGolgi yeast 6.
For Nc1c(C(=O)NC2CCCCC2)c2nc3ccccc3nc2n1/N=C/c1ccco1 the results were CYP2C9 inhib 34, CYP2C9 act 0.7, CYP2C19 act 1 and CYP2C19 inh 1.
CC(C)OC(=O)CSc1nnc(-c2ccncc2)n1N was read as CYP2C9 inhib 56*, CYP2C9 act 0.4, CYP2C19 act 0.1, CYP2C19 inh 86*, PostGolgi ctrl -6 and PostGolgi yeast 18.
O=C(Nc1ccc(Cl)cc1)N1CCC(c2nc(-c3ccc(F)cc3)no2)CC1 was read as CYP2C9 inhib -5, CYP2C9 act 1.1, CYP2C19 act 0.9, CYP2C19 inh 6, PostGolgi ctrl 28 and PostGolgi yeast -3.
For CCOC(=O)CSc1nc2ccccc2n1CC(=O)N1CCN(c2ccccc2)CC1 the results were CYP2C9 inhib 21, CYP2C9 act 0.8, CYP2C19 act 1, CYP2C19 inh 3, PostGolgi ctrl 4 and PostGolgi yeast 1.
`CCOCCCNC(=O)C1CCC(=O)N1CCc1ccccc1` (stereo unspecified) gave CYP2C9 inhib 8, CYP2C9 act 0.9, CYP2C19 act 0.9, CYP2C19 inh 10, PostGolgi ctrl 11 and PostGolgi yeast 14.
CNC(=O)c1cc2c(s1)CCCCCC2 was read as PostGolgi ctrl 10 and PostGolgi yeast 1.
For Cc1noc(C)c1C(=O)NCc1ccccc1 the results were CYP2C9 inhib -15, CYP2C9 act 1.1, CYP2C19 act 0.8, CYP2C19 inh 18, PostGolgi ctrl -3 and PostGolgi yeast -4.
Screening CCC(CC)C(=O)Nc1c2c(nn1-c1ccc(OC)cc1)CS(=O)(=O)C2 returned CYP2C9 inhib 55*, CYP2C9 act 0.5, CYP2C19 act 1, CYP2C19 inh 2, PostGolgi ctrl 7 and PostGolgi yeast 7.
For COc1ccc(C(=O)NCCn2cc(SCC(=O)NCc3ccco3)c3ccccc32)cc1 the results were CYP2C9 inhib 85*, CYP2C9 act 0.1, CYP2C19 act 0, CYP2C19 inh 96*, PostGolgi ctrl 21 and PostGolgi yeast 4.
For CCC(C)NC(=O)CSc1nc2c(sc3ccccc32)c(=O)n1CCCN1CCOCC1 (stereo unspecified) the results were CYP2C9 inhib 16, CYP2C9 act 0.8, CYP2C19 act 0.9, CYP2C19 inh 13, PostGolgi ctrl -5 and PostGolgi yeast -6.
